# Measurements taken from PubChem BioAssay AID1851 (National Center for Advancing Translational Sciences (NCATS), 2009).
# Among all 16,000 compounds or so, about 5,100 (32%) were called active. Inconclusive results (about 25%) are left out. Calls come from the whole dose curve; as a rule, active = well fitted curve in the direction sought with a large enough effect; inconclusive = small, poorly fitted or top-dose-only effect, or effect the other way; inactive = no such curve, though single readings can be large or run the other way. The list shows a part of the results.
# Molecular target: Cytochrome P450 3A4 (Homo sapiens) (UniProt P08684)
# Sequence (P08684 whole entry, looked up): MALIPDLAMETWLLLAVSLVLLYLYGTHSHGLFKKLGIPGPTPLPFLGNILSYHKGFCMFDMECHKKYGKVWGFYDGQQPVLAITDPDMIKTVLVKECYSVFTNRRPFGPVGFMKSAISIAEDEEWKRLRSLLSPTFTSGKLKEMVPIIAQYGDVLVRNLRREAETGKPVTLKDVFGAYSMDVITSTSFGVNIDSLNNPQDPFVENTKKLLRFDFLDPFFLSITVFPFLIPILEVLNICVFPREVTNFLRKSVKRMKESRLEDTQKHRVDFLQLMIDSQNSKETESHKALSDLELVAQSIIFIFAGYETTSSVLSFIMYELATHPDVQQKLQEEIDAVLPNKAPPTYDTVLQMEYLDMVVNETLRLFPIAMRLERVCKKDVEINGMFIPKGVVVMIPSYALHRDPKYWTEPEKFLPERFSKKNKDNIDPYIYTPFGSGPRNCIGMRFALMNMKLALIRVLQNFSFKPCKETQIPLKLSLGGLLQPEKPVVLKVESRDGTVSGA
# Experiment: Cytochrome panel assay with activity outcomes
# Conditions: recombinant CYP, pro-luciferin dealkylation, luminescence, p450-cyp3a4; series mostly up to 57.1 µM; activity, negative = inhibition: at the top concentration
# % is set by controls: 0 for no effect and ±100 for the full control effect.
SMILES,AC50,"activity, negative = inhibition"
CN1CCN(S(=O)(=O)c2ccc3[nH]cc(C(=O)O)c(=O)c3c2)CC1,,-5.58% (inactive)
CO[C@H]1COC(=O)C/C=C\[C@H](C)[C@@H](OC)COC(=O)[C@H](Cc2ccccc2)NC(=O)C/C=C\[C@@H]1C,3.16 µM (active),
Nc1nc(N)c2nn(-c3ccc(C(=O)O)cc3)nc2n1,,-6.41% [at 11.4 µM] (inactive)
COc1ccc2nc3oc(C(=O)NCc4cccs4)cc3cc2c1,,-23.2% (inactive)
CCOC(=O)c1c(O)[nH]c(=O)c(CC)c1C,,-7.96% [at 11.4 µM] (inactive)
Cc1cc(NC(=O)c2c([N+](=O)[O-])c(C)nn2C)no1,,-9.64% (inactive)
O=C(CSc1ccccc1)Nc1ccc(N2CCN(c3ccccc3)CC2)c(F)c1,,-8.27% [at 11.4 µM] (inactive)
COc1ccc(CNc2ccnc(-c3ccccc3CN(C)C)n2)c(OC)c1,5.01 µM (active),
C=C(Br)CN(C)CC(=C)Br,,-1.54% [at 11.4 µM] (inactive)
Clc1ccc(-c2csc(N3CCC(c4ccccc4)C3)n2)cc1 (stereo not given),inactive,
Cc1cccc(NC(=O)CSc2nc3nc(C)cc(C)c3c(=O)[nH]2)c1,3.55 µM (active),
Cc1cccc(-n2ncc3c(Nc4c(C)n(C)n(-c5ccccc5)c4=O)ncnc32)c1,,-22% (inactive)
COc1ccc(-n2c(=O)cnc3cnc(Oc4ccccc4)nc32)cc1,15.8 µM (active),
CCCCNC(=O)CN1C(=O)NC2(CCCc3ccccc32)C1=O (stereo not given),,-10.6% (inactive)
CCOC(=O)c1c(C)n(C)c2ccc(OC(=O)c3ccco3)cc12,15.8 µM (active),
c1ccc(-c2nc(-c3cccs3)[nH]c2-c2ccccc2)cc1,11.2 µM (active),
Cc1c(CCO)c(=O)n(-c2ccccc2)n1S(=O)(=O)c1c(Cl)cc(Cl)cc1Cl,4.47 µM (active),
CN(C)C(=O)c1ccc(-c2cc(N(C)Cc3ccco3)ncn2)cc1,,25.6% (inactive)
CN(C)c1ncc2ncc(=O)n(C)c2n1,,-19.6% (inactive)
COc1ccc(C(=O)Nc2ccc(S(=O)(=O)N3CCOCC3)cc2)cc1OC,,3.48% (inactive)
CCCCn1c(SCC(=O)Nc2nccs2)nc2ccccc2c1=O,3.16 µM (active),
O=C(Nc1ccc2c(c1)OCCO2)C1CCN(C(=O)c2ccccc2)CC1,,21.8% (inactive)
CCc1c2c(nc3cccc(OC)c13)OC(CC)C2 (stereo not given),inactive,
Cc1ccc(S(=O)(=O)N(CC(=O)NCCC2=CCCCC2)Cc2ccccc2F)cc1,,-9.36% [at 2.29 µM] (inactive)
COCCCNC(=O)C1CCC(=O)N1Cc1ccccc1Cl (stereo not given),,-20.1% [at 11.4 µM] (inactive)

SMILES,AC50,"activity, negative = inhibition"
Cc1cc(C)c2c(N=NN(C)C)[nH]nc2n1,,-17.7% (inactive)
CCOC(=O)c1c2ccc(OCC(=O)N/N=C/c3ccc(Cl)cc3)cc2n2ccccc12,,-26.7% [at 2.29 µM] (inactive)
N#CCCn1c(=O)c(-c2ccc(F)cc2)nc2cnc(Oc3cccc(Cl)c3)nc21,,-20.7% (inactive)
O=C1c2cccc3c(Nc4ccccc4Cl)c([N+](=O)[O-])cc(c23)C(=O)N1CCO,14.1 µM (active),
CCOC(=O)c1cc(CC)sc1NC(=O)c1cc(OCC)c(OCC)c(OCC)c1,22.4 µM (active),
Fc1ccc(Nc2ncnc3ccc(-c4ccoc4)cc23)cc1,15.8 µM (active),
CCC1(C)Cc2c(sc3nnn(CC(=O)Nc4cccc5ccccc45)c(=O)c23)CO1 (stereo not given),10 µM (active),
CC(C)(C)OC(=O)[C@H]([C@@H]1N[C@@H](C(=O)O)C(C)(C)S1)N1C(=O)c2ccccc2C1=O,,-8.52% [at 11.4 µM] (inactive)
CC[C@]1(O)C[C@H]2CN(CCc3c([nH]c4ccccc34)[C@](C(=O)OC)(c3cc4c(cc3OC)N(C=O)[C@H]3[C@@](O)(C(=O)OC)[C@H](OC(C)=O)[C@@]5(CC)C=CCN6CC[C@]43[C@H]65)C2)C1,3.98 µM (active),
Cc1cccc(CNc2nc(-c3cccnc3)nc3ccccc23)c1,1 µM (active),
COc1ccc(OC[C@@H](CO)OC)cc1,,-12.9% [at 11.4 µM] (inactive)
Fc1ccc(Nc2ccnc(-c3ccc4c(c3)OCO4)n2)cc1,2 µM (active),
COCCn1c(=O)c(CCc2ccccc2)nc2cnc(Oc3ccc(OC)cc3)nc21,3.16 µM (active),
CCc1cc2c(nc1CC)CCN(CC/C(C)=N/O[C@@H](C)c1cc(-c3c(C)cc(C)cc3C)no1)C2,3.98 µM (active),
O=C1c2ccccc2C(=O)N1CCSC(=S)N1CCOCC1,,19.9% (inactive)
COc1ccc(S(=O)(=O)Nc2ccc(F)cc2)c(C)c1C,10 µM (active),
COC(=O)N1CCC2(CCN(C(=O)Nc3ccc(OC)cc3)CC2)CC1,,14.5% (inactive)
CCOC(=O)c1[nH]c(C(=O)O)c(CCC(=O)OC)c1C,,6.89% (inactive)
O=C(Nc1cccc(OC(=O)c2cccnc2)c1)c1cccnc1,,-4.22% [at 2.29 µM] (inactive)
O=C(NCCNS(=O)(=O)c1ccccc1Cl)c1cc(OCC(F)(F)F)ccc1OCC(F)(F)F,25.1 µM (active),
O=C(c1cnccn1)N1CCC2(CCCN(c3ncccn3)C2)CC1,,-6.92% (inactive)
O=P(O)(CCc1ccccc1)C(O)c1ccccc1 (stereo not given),,2.84% [at 11.4 µM] (inactive)
CC1(C)Cc2c(ccc3ccccc23)C(=O)N1,,2.26% (inactive)
FC(F)(F)c1cnc(N2CCC(=NOCc3ccc(Cl)cc3)CC2)c(Cl)c1,,1.69% (inactive)
O=C(O)Cc1nn(Cc2ccc(Br)cc2F)c(=O)c2ccccc12,,1.75% (inactive)

SMILES,AC50,"activity, negative = inhibition"
Cc1[nH]n(-c2ccc(S(=O)(=O)O)cc2)c(=O)c1N=Nc1ccccc1,,1.46% [at 11.4 µM] (inactive)
CCNC(=O)COC(=O)c1cc(=O)[nH]c2ccccc12,,15.8% (inactive)
Cc1cc(C)c(C#N)c(Oc2ccccc2)n1,,-18.2% [at 11.4 µM] (inactive)
COc1cccc(OC)c1/C(O)=C(\C#N)c1nc2ccccc2[nH]1,2 µM (active),
CC1CC2=C(NC(=S)NC2c2ccc(F)cc2)/C(=C/c2ccc(F)cc2)C1 (stereo not given),5.01 µM (active),
CC(C)(C)c1cc(Br)c(O)c(CN(Cc2cc(C(C)(C)C)cc(Br)c2O)C2CCCCC2)c1,,-3.9% [at 11.4 µM] (inactive)
COC(=O)N1CCC2(CCCN(C(=O)Nc3ccccc3)C2)CC1,,-23.6% (inactive)
C=CCSc1nnc2c(n1)OC(c1c(C)[nH]n(-c3ccccc3)c1=O)Nc1ccccc1-2 (stereo not given),14.1 µM (active),
Cc1ccc(Sc2cc(Cl)nc(N)n2)cc1,,-5.02% (inactive)
COc1ccccc1N1CCN(CCCCN2C(=O)CCC2=O)CC1,,-6.98% (inactive)
COCCn1c(=O)c(-c2ccc(Cl)cc2)nc2cnc(Nc3ccccc3)nc21,,-29.4% (inactive)
CC(=O)c1sc(NC(=O)C(C)C)nc1C,,-11.3% (inactive)
COc1cccc(-c2cncnc2Nc2ccc(F)cc2)c1,0.794 µM (active),
Cc1ccn2c(NC(=O)c3ccccc3)c(-c3cccs3)nc2c1,7.94 µM (active),
O=S(=O)(O)[C@@H](CO)c1ccccc1 (tested in a mixture with another compound),,-1.16% [at 11.4 µM] (inactive)
C=CCc1cccc2cc(C(=O)N(CC)CC)c(=O)oc12,11.2 µM (active),
N#Cc1cc2[nH]c(=O)c(=O)[nH]c2cc1[N+](=O)[O-],,-23% (inactive)
CCC/C=C(\CCC)C(NS(=O)(=O)c1ccccc1)c1ccc(C(F)(F)F)cc1 (stereo not given),6.31 µM (active),
O=C1N=C(N2CCOCC2)S/C1=C/c1cccs1,,-4.33% [at 2.29 µM] (inactive)
Cc1ccc(S(=O)(=O)Nc2nc(C)c(NC(=O)Nc3ccc(Cl)cc3Cl)s2)cc1,15.8 µM (active),
CN(C)c1ccc(-c2nc(NCCc3cnc[nH]3)c3ccccc3n2)cc1,2.51 µM (active),
CC(C(=O)NCc1ccc2c(c1)OCO2)N1c2cccc3cccc(c23)S1(=O)=O (stereo not given),0.316 µM (active),
O=C(c1cnccn1)N1CCC2(CC1)CN(c1ccccc1)C2,,21% (inactive)
O=C(c1cnccn1)N1CCC[C@@]2(CCN(c3ccccn3)C2)C1,10 µM (active),
CNc1ncncc1-c1ccccc1C(F)(F)F,0.794 µM (active),

SMILES,AC50,"activity, negative = inhibition"
CCCCCC(=O)N1CCCC(c2nc(-c3ccc(OC)cc3)no2)C1 (stereo not given),7.08 µM (active),
Cc1ccc(Cn2cccc(NC(=O)NC3CCCCC3)c2=O)cc1,12.6 µM (active),
C[C@@H](C[C@H](N)C(=O)O)C(=O)O,,-6.03% [at 11.4 µM] (inactive)
CN(C)Cc1c[nH]c2nc[nH]c(=O)c12,,-2.68% [at 11.4 µM] (inactive)
Cc1oc(=O)c(NC(=O)c2ccccc2)cc1C(=O)c1ccccc1,7.94 µM (active),
COCC(=O)N1CCC2(CCCN(c3ncccn3)C2)CC1,,-6.09% (inactive)
Cc1cccc(-n2c(Cn3nc(C)c([N+](=O)[O-])c3C)n[nH]c2=S)c1,,-17% [at 2.29 µM] (inactive)
C[C@@H](C(=O)NCc1ccc(S(C)(=O)=O)cc1)[C@H]1C[C@]1(C)[C@H](NC(=O)OCc1ccccc1)c1ccccc1,3.16 µM (active),
COc1ccc2[nH]cc(CCNc3ncnc4ccc(-c5cccnc5)cc34)c2c1,1 µM (active),
COCCNC(=O)CCn1nc(-c2ccc(Cl)cc2)ccc1=O,,-26.5% (inactive)
COc1ccc2cc(CCNC(=O)C3CC3)c(=O)[nH]c2c1,,-21.9% (inactive)
COc1ccc2nc(NCN3C(=O)c4ccccc4C3=O)sc2c1,,-27.9% [at 11.4 µM] (inactive)
O=C(COc1ccccc1)Nc1ccc(-c2nnc(-c3ccco3)o2)cc1,,18.1% (inactive)
COc1cc(NC(=O)c2ccccc2Cl)ccc1NC(=O)c1ccco1,14.1 µM (active),
O=C(Nc1cc(C(F)(F)F)ccc1-n1cncn1)c1ccc(Br)cc1,,-10.9% [at 2.29 µM] (inactive)
CC(C)NC(=O)C1CC(=O)N(c2ccc(F)c(Cl)c2)C1 (stereo not given),,5.88% [at 2.29 µM] (inactive)
Cc1nn(Cc2ccccc2Cl)c(C)c1NC(=O)CCCn1nc(C)c([N+](=O)[O-])c1C,2.51 µM (active),
CC(=O)N[C@H](Cc1ccc(O)cc1)C(=O)O,,-12.2% [at 11.4 µM] (inactive)
CN1CCN(C(c2ccccc2)c2ccccc2)CC1,inactive,
COc1cc(CNC(C)(C)CO)ccc1OCC(=O)Nc1ccc(Br)cc1,,0.897% [at 2.29 µM] (inactive)
COC(=O)N1CCC2(CC1)CN(c1cccc(-c3ccccc3)c1)C2,,4.17% (inactive)
CN(Cc1cc(C(C)(C)C)cc(Br)c1O)Cc1cc(C(C)(C)C)cc(Br)c1O,,-11.7% [at 11.4 µM] (inactive)
COc1ccc(CNc2ncncc2-c2cccc(NS(C)(=O)=O)c2)c(OC)c1,0.251 µM (active),
O=C(O)CC[C@]1(C(=O)O)CCC(=O)c2ccccc21,,-0.615% [at 11.4 µM] (inactive)
N#Cc1ccc(CN2CC3(CCN(C(=O)c4cc(C(F)(F)F)cc(C(F)(F)F)c4)CC3)C2)cc1,,-22.2% (inactive)
